From PubChem BioAssay AID1159606 (Sanford-Burnham Center for Chemical Genomics, 2016)
Among all 360,000 compounds or so, about 7,300 (2%) were called active. This is one part of a sample in which actives are shown more often than they occur. Unmarked numbers belong to inactive results. Cut-off read from the data, not from the text of the source: active = inhibition above about 50%; inactive = the rest.

Assay: blockers of TWEAK-induced Fn14 reporter activity – luciferase reporter cells, uHTS, primary screen (AID 1159606)
Conditions: TWEAK-stimulated Fn14 reporter cells, luciferase luminescence, 8 h; at 10 µM; hits give high values

| SMILES | inhibition |
| --- | --- |
| COC(=O)c1sc(NC(=O)c2ccc(OC)cc2OC)nc1C | 69% (active) |
| O=C(Nc1cccc(NC(=O)c2ccccc2[N+](=O)[O-])c1)c1ccccc1Cl | -3.52% |
| Cc1cc(C(=O)COC(=O)CNC(=O)c2ccc(F)cc2)c(C)n1Cc1ccco1 | 71.8% (active) |
| Cc1cnc(NC(=O)c2ccccn2)s1 | 55.5% (active) |
| Cc1ccc(S(=O)(=O)CCC(=O)OCC(=O)N(C)Cc2ccccc2)cc1 | 4.76% |
| CC(C)Sc1ncnc2c1cnn2-c1ccccc1 | 15.4% |
| CCc1ccc(CN(C)C(=O)CCc2nnc(-c3ccc(-c4ccccc4)cc3)o2)nc1 | 35.3% |
| Cc1ccc(CNC(=O)c2cccc3c2C(=O)c2ccc(N4CCC(C)CC4)cc2S3(=O)=O)cc1 | 21% |
| CCn1c(N)c(Br)c(=O)[nH]c1=O | 9.55% |
| C#Cc1ccc([C@@H]2C=C(C(=O)O)O[C@H](OCCCCO)C2)cc1 | -4.22% |
| CC1(C(=O)NS(=O)(=O)c2ccc(C#N)cc2)CCN1C(=O)c1ccc(C2CCCCC2)cc1 (centres undefined) | 24.4% |
| Cc1ccc(CCN2CC(C(=O)O)CC2=O)cc1 (centres undefined) | -5.87% |
| COCCNC(=S)N1CCC(NC(=O)C23CC4CC(CC(C4)C2)C3)CC1 | 15.9% |
| Nc1nc2c(Br)ccc(Br)c2cc1C(=O)NCCc1ccccc1 | 14.3% |
| Cc1cccc(N2CCN(C(=O)CCS(=O)(=O)c3ccc4c(c3)NC(=O)C(C)S4)CC2)c1C (centres undefined) | 50.6% (active) |
| Cc1ccc2nc(SC(C)C(=O)NCc3ccco3)[nH]c2c1 (centres undefined) | 46% |
| Cc1cc(-c2n[nH]c(=S)n2/N=C/C(Br)=C/c2ccccc2)n[nH]1 | 95% (active) |
| Cc1noc(C)c1S(=O)(=O)N(CC(=O)Nc1ccc2c(c1)OCCO2)c1ccc(C(C)C)cc1 | 35.5% |
| C[C@@H]1CN([C@@H](C)CO)C(=O)CCCn2nncc2CO[C@H]1CN(C)C(=O)Nc1ccc(C(F)(F)F)cc1 | 106% (active) |
| Cc1cccc(NC(=O)c2ccc(S(=O)(=O)N(C)c3ccccc3)cc2)n1 | 31.6% |

| SMILES | inhibition |
| --- | --- |
| COCc1nnc(NC(=O)c2ccc3c(c2)OCO3)s1 | 14.7% |
| COc1ccc(CC(=O)Nc2ccccc2NC(=O)c2ccco2)cc1OC | -18.6% |
| OC(CN=c1sc2ccccc2n1CC(O)COc1ccccc1)COc1ccccc1 (centres undefined) | 70.7% (active) |
| N/C(=N\OC(=O)CCC1CCCCC1)c1ccccn1 | 18.4% |
| COCCNc1nc(NCc2ccc(NC(C)=O)cc2)c2sccc2n1 | -3.75% |
| CC(NC(=O)CCC(=O)N1CCN(S(=O)(=O)c2ccc(Cl)cc2)CC1)c1ccccc1 (centres undefined) | 4.74% |
| O=c1c(/C=N/O)coc2ccc(Cl)cc12 | -3.08% |
| CN(C)CCn1c2c(c(SCC(=O)Nc3ccccc3C(F)(F)F)nc1=O)CCCC2 | -2.47% |
| CC(=O)c1c(C)[nH]c(C(=O)OCC(=O)Nc2c(C)cccc2C)c1C | 12.5% |
| COc1cc(C(=O)NCc2nnc(SCC(=O)c3ccc(Cl)cc3)o2)cc(OC)c1OC | -10.8% |
| COc1ccc(-n2nnnc2-c2nc3ccccc3s2)cc1 | 74% (active) |
| C[C@H]1CN([C@@H](C)CO)C(=O)CCCn2cc(nn2)CO[C@@H]1CN(C)S(=O)(=O)c1ccc(-n2cccn2)cc1 | -16.6% |
| O=C(CCC(=O)N1CCN(S(=O)(=O)c2ccc(Cl)cc2)CC1)NCc1cccc(C(F)(F)F)c1 | 57.4% (active) |
| COCc1ccc(C(=O)NC2CC(C)(C)Cc3c2cnn3-c2ccc(C)cc2)o1 (centres undefined) | 3.46% |
| CC1CN(C(=S)SCC(=O)c2ccccc2)CC(C)O1 (centres undefined) | 3.23% |
| COc1cc([N+](=O)[O-])ccc1NC(=S)N1CCN(c2ccccn2)CC1 | -16.1% |
| CCN(CC)P(=O)(/C(Cl)=C\Nc1c(C)n(C)n(-c2ccccc2)c1=O)N(CC)CC | -1.25% |
| CCOc1ccc(NC(=O)C2CCCN(C(=O)Nc3ccccc3)C2)cc1 (centres undefined) | -2.21% |
| CCNC(=O)c1cc2c(c(-c3cccc(-c4cncnc4)c3)n1)[C@H](CCO)N(C(C)=O)C2 | -9.64% |
| COc1ccccc1/C=C/C1=NC(=C\N(C)C)/C(=O)O1 | -17.3% |

| SMILES | inhibition |
| --- | --- |
| O=C1c2ccccc2C(Nc2ccc3c(c2)OCCO3)N1Cc1ccco1 (centres undefined) | 70.9% (active) |
| CC1(C)CC(=O)C=C(c2ccc(COC(=O)c3cc(F)cc(F)c3)cc2)C1=O | -6.91% |
| NC(N)=Nc1nc(-c2ccccc2)c2cc(Cl)ccc2n1 | -9.76% |
| CC1CCN(C(=O)c2cccc(S(=O)(=O)N3CCCc4ccccc43)c2)CC1 | -0.65% |
| Cc1ccc(Cl)cc1N1CCN(C(=O)c2cccc3c(=O)c(C)c(-c4ccccc4)oc23)CC1 | 40.6% |
| O=C(C1CCCO1)N1CCN(C(=O)C23CC4CC(CC(C4)C2)C3)CC1 (centres undefined) | -24% |
| Cc1ccc(-c2csc(NC3OC(=O)c4ccccc43)n2)cc1 (centres undefined) | 85.8% (active) |
| Cn1ccc(=Nc2ccc(NC(=O)c3ccc(N=c4ccn(C)c5ccc([N+](=O)[O-])cc45)cc3)cc2)cc1 | 11.6% |
| CC1CCC(NC(=O)CN(C)S(=O)(=O)c2ccc3c(c2)c(=O)n(C)c(=O)n3C)CC1 (centres undefined) | -18.7% |
| COC(=O)c1cc(Oc2ccc(S(=O)(=O)N3CCOCC3)cc2[N+](=O)[O-])cc(C(=O)OC)c1 | 3.34% |
| O=C(COC(=O)c1ccc(O)cc1O)c1ccc2c(c1)OCCO2 | -18.5% |
| COc1ccc(NC(=O)C2Cc3c(-c4ccc5c(c4)OCO5)ccnc3O2)cn1 (centres undefined) | 14.2% |
| O=C(C[C@H]1C[C@H](C(=O)N2CCOCC2)[C@@]2(CCC3CCCC3)c3[nH]c4ccc(Cl)cc4c3CCN2C1=O)NCc1ccco1 | 32.8% |
| O=C(COC(=O)/C=C/c1cn(-c2ccccc2)nc1-c1cccnc1)Nc1ccc(Cl)cc1Cl | -65% |
| Cc1cc(C)c(C)c(S(=O)(=O)Nc2ccc(O)cc2)c1C | 22.9% |
| COc1cccc(NC(=O)Cn2c3ccc(F)cc3c3nc4n(c(=O)c32)CCS4)c1 | 7% |
| COc1ccc(C(=O)NC(C)c2nccs2)cc1OC1CCN(C(C)C)CC1 (centres undefined) | -14.2% |
| CCOc1ccc2c(c1)c(=O)c(S(=O)(=O)c1ccc(C)cc1)cn2CC | -0.17% |
| CCCCn1nnnc1C(c1cc2ccccc2o1)N(C)Cc1ccc(Cl)c(Cl)c1 (centres undefined) | -0.38% |
